EBV LMP1 NFkB: inhibitors of Epstein-Barr LMP1-induced NF-kappaB reporter; 350,000 tested, 0.69% active; LMP1-induced NF-kappaB luciferase reporter cells, luminescence; AID 504558; inhibition, % at 12.5 µM; in the data active = inhibition above about 41%; inconclusive = no clear call, values can overlap the other calls;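 also: 0% = neutral control wells and 100% = reference inhibitor control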
LGR2 antag: blocks bursicon-induced cAMP signaling via Drosophila LGR2; HEK293 LGR2, CRE-luciferase, bursicon-stimulated, 4 h; inhibition, % at 9.99 µM; 380,000 tested, 0.35% active; AID 720647;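 active = drop in luminescence signal, shown as inhibition above about 50% in the replicate tests, limit read from the data, passing the limit was not always enough; inconclusive = probably only some replicates passing the limit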;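 also: agonist challenge used bursicon conditioned medium at about half maximal strength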
PGC1a acetyl inh: PGC1a acetylation modulation, inhibitor mode; AID 651687; U2OS PGC1a acetylation, AlphaScreen anti-acetyl-lysine; with virally co-expressed GCN5 acetyltransferase; 350,000 tested, 0.17% active; inhibition, % at 15.6 µM;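 active = every replicate shows inhibition of at least 40%; inconclusive = mean inhibition at least 40% but some replicate below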;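 also: 0% = neutral control wells and 100% = positive control wells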
EWS-Fli block: inhibitors of EWS/Fli oncoprotein transcriptional activity | A673 NR0B1-luciferase reporter, viability-normalised | inhibition, % at 12.6 µM | 350,000 tested, 0.67% active;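 active = mean inhibition of at least 50% after viability correction, with every replicate also passing that limit; inconclusive = mean reaches 50% but only one of two replicates passes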;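 also: firefly luciferase signal divided by Alamar Blue viability fluorescence both relative to DMSO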
PAX8 reporter: lowers PAX8-driven luciferase in RMG-I cells; RMG-I TPO-luciferase reporter, SteadyGlo, 24 h; inhibition, % at 12.6 µM; 360,000 tested, 1.2% active;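 active = mean replicate inhibition at least 60% with every replicate also reaching 60%; inconclusive = only one of the two criteria is met; inactive = mean below 60% and not all replicates reaching 60%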;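 also: luciferase light reporting Pax8 driven TPO promoter activity; plate controls were median of neutral control wells for no effect and mitoxantrone controls for full effect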
MITF TRPM1 inh: reduces MITF-dependent TRPM1 promoter luciferase signal; SK-MEL-5 TRPM1 promoter luciferase, 24 h; inhibition, % at 12.5 µM; 330,000 tested, 0.83% active; AID 488899;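 active = mean inhibition across replicates of 60% or more, whatever share of single replicates reaches that level; inconclusive = some that reach 60%, reason not given; inactive = mean inhibition across replicates below 60%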
* hit, by the source's call. Compounds with a hit are over-represented: about 2.2% of the library has one in this group of screens.

`Cc1noc(C)c1S(=O)(=O)Nc1ccc2c(c1)CC(=O)N([C@@H](C)CO)C[C@@H](C)[C@H](CN(C)Cc1ccc(Cl)c(Cl)c1)O2` gave LGR2 antag 23, PGC1a acetyl inh 17, EWS-Fli block 17 and PAX8 reporter 88*.
COc1cc(C2c3cc4c(cc3OC(N3CCOCC3)C2C)OCO4)cc(OC)c1OC(C)=O (configuration not stated) was read as EBV LMP1 NFkB -1, LGR2 antag 6, PGC1a acetyl inh 3, EWS-Fli block 1, PAX8 reporter -15 and MITF TRPM1 inh 0.
Cc1ccc(S(=O)(=O)Nc2ccc3c(c2)C(=O)N([C@H](C)CO)C[C@@H](C)[C@H](CN(C)Cc2ccc(C(F)(F)F)cc2)OCCCC[C@@H](C)O3)cc1 was read as LGR2 antag 19, PGC1a acetyl inh -8, EWS-Fli block 13 and PAX8 reporter 102*.
O=C(O)c1cc2cc(Cl)ccc2[nH]1 was read as EBV LMP1 NFkB 2, LGR2 antag 2, PGC1a acetyl inh 3, EWS-Fli block 0, PAX8 reporter 1 and MITF TRPM1 inh 15.
`CC(/C=C1\SC(=S)N(CCC(=O)Nc2ccc(O)cc2)C1=O)=C\c1ccccc1` gave EBV LMP1 NFkB -3, LGR2 antag -12, EWS-Fli block 3, PAX8 reporter 74* and MITF TRPM1 inh 8.
Screening O=C(Nc1ccc(Cl)cc1)/C(=C/c1cccc(O)c1)c1nc2ccccc2s1 returned EBV LMP1 NFkB -3, LGR2 antag 86*, EWS-Fli block 30, PAX8 reporter 98* and MITF TRPM1 inh 92*.
C[C@@H]1CCCCO[C@@H](CN(C)C(=O)CCCN(C)C)[C@H](C)CN([C@@H](C)CO)C(=O)c2cc(NC(=O)NC3CCCCC3)ccc2O1 was read as LGR2 antag 14, EWS-Fli block -5 and PAX8 reporter -11.
CN(C)CCCN(C(=O)c1ccc(S(=O)(=O)N2CCc3ccccc3C2)cc1)c1nc2ccc(F)cc2s1 was read as EBV LMP1 NFkB -39, LGR2 antag 12, EWS-Fli block 58*, PAX8 reporter 13 and MITF TRPM1 inh 73*.
Screening CC(=O)O[C@H]1CC[C@@]2(C)C(=CC[C@H]3[C@@H]4CC[C@H](C(C)=O)[C@@]4(C)CC[C@@H]32)C1 returned EBV LMP1 NFkB 54*, LGR2 antag -3, PGC1a acetyl inh -10, EWS-Fli block -5, PAX8 reporter -1 and MITF TRPM1 inh -9.
`CO[C@H]1CC[C@H]2CCN(C)C(=O)[C@@H](C)[C@H](OC)CN(C)C(=O)c3cccc(C#N)c3OC[C@@H]1O2` gave LGR2 antag 7, PGC1a acetyl inh 2, EWS-Fli block -2 and PAX8 reporter -26.
For C[C@H](CO)N1C[C@H](C)[C@@H](CN(C)Cc2ccc(C(=O)Nc3ccccc3N)cc2)Oc2ccc(NC(=O)Nc3ccc(F)cc3)cc2C1=O the results were LGR2 antag 4, PGC1a acetyl inh -6 and EWS-Fli block 6.
`COc1cccc(S(=O)(=O)N(C)C[C@H]2OCc3ccccc3-c3ccccc3C(=O)N([C@H](C)CO)C[C@H]2C)c1` gave LGR2 antag 8, PGC1a acetyl inh -6, EWS-Fli block 16 and PAX8 reporter -3.
CCOC(=O)c1cnc2ccc(C(=O)OC)cc2c1Nc1ccc(C(=O)O)cc1 was read as EBV LMP1 NFkB 0, LGR2 antag -20, PGC1a acetyl inh 8, EWS-Fli block 8, PAX8 reporter 104* and MITF TRPM1 inh 9.
For O=C1c2cccc3c(O)ccc(c23)C(=O)N1c1ccc(Cl)cc1 the results were EBV LMP1 NFkB 60*, LGR2 antag -18, EWS-Fli block 26, PAX8 reporter 102* and MITF TRPM1 inh 55.
Screening COc1ccc(/C=N/NC(=O)CCn2cnc(-c3ccccc3)c2-c2ccccc2)cc1 returned EBV LMP1 NFkB 18, LGR2 antag -10, EWS-Fli block 51*, PAX8 reporter 18 and MITF TRPM1 inh -2.
`CC(=O)c1c(C)[nH]c(C(=O)OCCOc2ccccc2)c1C` gave EBV LMP1 NFkB 33, LGR2 antag 68*, PGC1a acetyl inh 9, EWS-Fli block -15, PAX8 reporter 18 and MITF TRPM1 inh 11.
Cc1ccc(/C=C2/SC(=S)N(CCCC(=O)Nc3ccc(O)cc3)C2=O)cc1 was read as EBV LMP1 NFkB 38, LGR2 antag -63, PGC1a acetyl inh -7, EWS-Fli block 50, PAX8 reporter 81* and MITF TRPM1 inh 44.
For CCC(=O)N[C@H]1CC[C@@H](CC(=O)NCc2ccc(OC)cc2)O[C@@H]1CO the results were LGR2 antag -19, PGC1a acetyl inh -5, EWS-Fli block -3 and PAX8 reporter -21.
CCCNC(=O)[C@@H]1[C@@H](CO)[C@@H]2Cn3c(cccc3=O)[C@@H]2N1CC1CCCC1 was read as LGR2 antag 11, PGC1a acetyl inh -2 and EWS-Fli block -3.
Screening Cc1ccc(S(=O)(=O)N(C)C[C@H]2OCCCC[C@@H](C)Oc3ccc(NC(=O)Nc4ccccc4)cc3C(=O)N([C@H](C)CO)C[C@@H]2C)cc1 returned LGR2 antag -3, PGC1a acetyl inh -2 and EWS-Fli block -7.
Cc1cc(C(=O)Nc2cccc3c2O[C@H](CN(C)Cc2ccc(Oc4ccccc4)cc2)[C@@H](C)CN([C@H](C)CO)C3=O)n(C)n1 was read as LGR2 antag 5, PGC1a acetyl inh -5, EWS-Fli block -17 and PAX8 reporter 76*.
Screening CC[C@H](C)[C@@H](CNC)NC[C@@H](Cc1ccc(O)cc1)NCC(C)(C)C returned EBV LMP1 NFkB 23, LGR2 antag 2, PGC1a acetyl inh 2, EWS-Fli block 4, PAX8 reporter -7 and MITF TRPM1 inh -2.
COc1ccc(-c2noc(CCC(=O)O)n2)cc1 was read as EBV LMP1 NFkB 0, LGR2 antag 15, PAX8 reporter 1 and MITF TRPM1 inh -7.
`COc1cc(/C=C2/CC/C(=C/c3ccc(O)c(OC)c3)C2=O)ccc1O` gave EBV LMP1 NFkB -1, LGR2 antag -1, PGC1a acetyl inh 18, EWS-Fli block 59*, PAX8 reporter 71* and MITF TRPM1 inh 14.
`COc1ccc(S(=O)(=O)N(C)C[C@H]2OCc3ccccc3-c3c(n(C)c4ccccc34)C(=O)N([C@H](C)CO)C[C@H]2C)cc1` gave LGR2 antag 23, PGC1a acetyl inh -12 and EWS-Fli block 9.
Screening Cc1noc(C)c1NC(=O)N(C)C[C@H]1Oc2ccc(NC(=O)Nc3ccc4c(c3)OCO4)cc2CC(=O)N([C@@H](C)CO)C[C@H]1C returned LGR2 antag -5, PGC1a acetyl inh -2, EWS-Fli block 0 and PAX8 reporter -15.
For O=C(C[C@@H]1C[C@H]2c3cc(NS(=O)(=O)c4ccc(F)cc4)ccc3O[C@H]2[C@H](CO)O1)NCc1ccc(Cl)cc1 the results were LGR2 antag 3, PGC1a acetyl inh -6, EWS-Fli block -15 and PAX8 reporter 78*.
For Cc1cc(C=C2C(=O)c3ccccc3C2=O)c(C)n1-c1ccccc1 the results were EBV LMP1 NFkB 13, PGC1a acetyl inh 5 and MITF TRPM1 inh 72*.
For CCn1c(C)cc(/C=C2/SC(=S)NC2=O)c1C the results were EBV LMP1 NFkB -1, LGR2 antag 2, EWS-Fli block 79*, PAX8 reporter -4 and MITF TRPM1 inh 2.

Compound activity from PubChem.
